Compounds with a hit are over-represented: about 1.2% of the library has one in this group of screens.
HIF activator: HIF pathway transcriptional activation; U2OS HRE-luciferase reporter, luminescence; normalized: DMSO 0%, desferrioxamine 100%; activation, % at 7.5 µM (by protocol); hit rate 0.32% among 300,000;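 active = mean activation of at least 10% of the iron chelator positive control signal, with at least half of replicates also reaching 10%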
HDAC3 inh: human HDAC3 inhibition | O15379 | recombinant HDAC3, fluorogenic peptide/trypsin coupled, fluorescence | inhibition, % at 8.3 µM | hit rate 0.15% among 320,000; in the data active = inhibition above about 26%, passing the limit was not always enough
Target sequence (O15379 whole entry, looked up): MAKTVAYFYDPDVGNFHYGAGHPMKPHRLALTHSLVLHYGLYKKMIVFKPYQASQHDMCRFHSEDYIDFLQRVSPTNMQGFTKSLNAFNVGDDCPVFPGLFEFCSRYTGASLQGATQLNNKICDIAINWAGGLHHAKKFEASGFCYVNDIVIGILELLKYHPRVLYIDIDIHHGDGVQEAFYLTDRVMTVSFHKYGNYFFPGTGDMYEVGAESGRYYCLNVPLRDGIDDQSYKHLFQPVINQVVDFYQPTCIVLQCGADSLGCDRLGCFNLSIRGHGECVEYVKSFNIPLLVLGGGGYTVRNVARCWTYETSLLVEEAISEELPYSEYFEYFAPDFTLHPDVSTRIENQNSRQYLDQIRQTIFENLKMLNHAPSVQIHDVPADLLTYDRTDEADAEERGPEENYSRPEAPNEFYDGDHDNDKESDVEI
Yeast superoxide: caloric restriction mimetics inhibiting age-related superoxide in yeast | hit rate 0.18% among 330,000 | superoxide response (% of plate mean), % at 10 µM | AID 2690 | S. cerevisiae aged cells, superoxide DHE fluorescence; active compounds read low;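 active = superoxide response under a set limit, about three screen SD below normal, cut at about 65% in these data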;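 note: yeast aged for seven days with compound at 30 °C before DHE staining; 100% = average MFI of all compound-treated wells on the plate with controls excluded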
LANA-H2A inh: blocks KSHV LANA binding to histone H2A/H2B; Q9QR71; cell-free LANA-H2A/H2B peptide, fluorescence polarization; inhibition, % (test concentration not listed); hit rate 0.6% among 320,000; in the data active = inhibition mostly above about 10%, no sharp cut-off; inactive = mostly below about 6.7%
Numbers without * were called inactive; / = not tested or not shown.

SMILES | HIF activator | HDAC3 inh | Yeast superoxide | LANA-H2A inh
CN(CC(=O)Nc1ccc(S(=O)(=O)N2CCCC2)cc1)CC(=O)Nc1cccc(F)c1 | 53* | 8 | 116 | -1
O=C(Nc1cccc(S(=O)(=O)N2CCOCC2)c1)c1ccc(N2CCCC2=O)cc1 | / | -1 | 102 | -5
CCCCCCCCCCOC(=O)Cn1c(COc2ccc(Cl)cc2)[n+](C)c2ccccc21 | 1 | 52* | 93 | 10
CCc1ccc(CNC(=O)CN2C(=O)COc3ccccc32)cc1 | 0 | -3 | 99 | 12*
COc1ccc(NC(=O)C(=O)N/N=C(\C)CC(=O)Nc2ccccn2)c(OC)c1 | -1 | 2 | 84 | 3
COCc1nnc(NC(=O)CCN2C(=O)c3ccccc3C2=O)s1 | 0 | 4 | 119 | 16*
Cc1cc(C)cc(NC(=S)N2CCN(c3ncccn3)CC2)c1 | 0 | 3 | 100 | 21*
C=CC[C@@H](CC(=O)N(CCO)Cc1ccccc1)C(=O)N[C@H](COC(=O)[C@@H](CC=C)Cc1ccc(F)cc1)Cc1c[nH]c2ccccc12 | / | 8 | 107 | -3
Cc1ccc(S(=O)(=O)N2C[C@@H]3[C@H]4CC[C@H](C4)[C@@H]3[C@@H](C)[C@H]2C#N)cc1 | / | / | 104 | /
COC(=O)C(Cc1ccccc1)NC(=O)CCC(=O)NC(C)CCc1ccccc1 (stereo unspecified) | -4 | -6 | 103 | 14*
O=C(O)c1cc(O)c2c(c1)[C@@H]([C@H]1c3cc(C(=O)O)cc(O)c3C(=O)c3c(O[C@@H]4O[C@H](CO)[C@@H](O)[C@H](O)[C@H]4O)cccc31)c1cccc(OC3O[C@H](CO)[C@@H](O)[C@H](O)[C@H]3O)c1C2=O (stereo partly specified) | -1 | 0 | 112 | 19*
O=C(/C=C/c1ccc(Br)cc1)c1ccc(NC2=NCCCS2)cc1 | 1 | -3 | 77 | -4
Cc1cccc(NC(=O)/C(C#N)=C\c2ccc(C(=O)O)cc2)c1 | 0 | 2 | 99 | 7
COc1c(S(=O)(=O)NCCCn2ccnc2)ccc(Cl)c1Cl | 0 | 4 | 94 | 1
Cc1ccccc1CN1CCN(CC(=O)NCc2ccccc2)CC1 | 0 | 0 | 99 | 21*
NC(=O)NC(CC(=O)NCCc1ccccn1)c1ccccc1Cl (stereo unspecified) | 0 | 1 | 94 | 15*
O=C(Nc1nc2c(Br)cccc2s1)C1CC1 | 1 | 46* | 73 | -2
CN(CC(=O)Nc1ncn[nH]1)S(=O)(=O)c1ccc(Br)cc1 | 0 | 0 | 99 | 9
CC(C)(C)c1[nH]nc2c1C(c1ccc(OC(=O)c3ccco3)cc1)C(C#N)=C(N)O2 (stereo unspecified) | -53 | 54* | 105 | 6
O=C(c1ccc(-c2cccc(C(F)(F)F)c2)o1)N1CCN(c2ccccc2O)CC1 | 0 | 5 | 124 | 2
O=C1CCCN1c1ccc(S(=O)(=O)Oc2ccc(Cl)cc2)cc1[N+](=O)[O-] | 0 | -3 | 103 | -2
CCCN(CC1CC1)C(=O)COC(=O)c1oc2c(F)cccc2c1C | / | -4 | 91 | -1
CC(=O)N1CCc2c(sc(NC(=O)Cc3ccc(C)cc3C)c2C#N)C1 | 0 | -8 | 109 | 0
CCCCC(=O)NC(c1ccccc1)c1ccc2cccnc2c1O (stereo unspecified) | 48* | 1 | 94 | 6
O=C(CCc1c[nH]c2ccccc12)N1CCCCCCC1 | 0 | 4 | 98 | 60*
SMILES | HIF activator | HDAC3 inh | Yeast superoxide | LANA-H2A inh
O=C(C1CCCN1S(=O)(=O)c1cccc2nsnc12)N1CCCCCC1 (stereo unspecified) | 0 | 3 | 108 | 8
COc1cccc(N/C(N)=N/c2nc(C(F)(F)F)cc(=O)[nH]2)c1 | -41 | / | 101 | /
CCc1ccccc1NC(=O)N1CCC(NC(=O)C(Cc2ccc(OC)c(OC)c2)NC(C)=O)CC1 (stereo unspecified) | 0 | -3 | 97 | -1
Fc1ccccc1NC(=S)Nc1ccc(Br)cc1 | 80* | 0 | 97 | -3
Oc1c(C(Nc2cccc(C(F)(F)F)c2)c2cccnc2)ccc2cccnc12 (stereo unspecified) | 2 | 1 | 81 | 0
Cc1ccc(N2C(=O)[C@@H]3C(C(=O)CN4C(=O)c5ccccc5C4=O)=NN[C@@H]3C2=O)c(C)c1 | 0 | -2 | 118 | 24*
Cc1[nH]c2ccccc2c1N=Nc1ccc(F)cc1 | 2 | 21 | 94 | -4
COC(=O)c1cn(C)c2ccc(S(=O)(=O)N3CCCCC3)cc2c1=O | 90* | / | / | /
CC(C)NC(=O)N(C)C[C@H]1Oc2ccc(NS(=O)(=O)c3ccccc3)cc2C(=O)N([C@H](C)CO)C[C@@H]1C | / | 1 | 100 | -4
C=CCC[C@H](Cc1ccc(F)cc1)C(=O)OC[C@H](Cc1c[nH]c2ccccc12)NC(=O)[C@H](CC=C)CC(=O)N(CCO)Cc1ccccc1 | / | 47* | 91 | -1
CCN1CN(CCc2ccccc2)CNC1=S | 270* | 2 | 114 | -5
